Measurements: publication PMC10943123

Target: Small nuclear ribonucleoprotein G (UniProt P62308)
Test: cross-link between two proteins; cross-linking mass spectrometry

Substance: Small nuclear ribonucleoprotein-associated proteins B and B', P14678
- listed as a hit: yes
